# Measurements published in publication PMC11995724, “Antibiotic target discovery by integrated phenotypic and activity-based profiling of electrophilic fragments” (Cell chemical biology, 2025).
# Out of some 3,200 compounds screened, about 75 (2%) showed an effect of 50% or more. This is one part of a sample in which strong results are shown more often than they occur.
# Tested on: T1, S. aureus MSSA476
# T1 construct: MSSA476
# Set-up: species or system S. aureus MSSA476 (TSB) or V. cholerae SAD30 (LB); 384-well bacterial growth screen at 25 uM, OD600 relative to DMSO control
# Details: relative growth, OD600, TSB; 25 µM; inhibitor
row,Compound,% of control remaining
1,"O=C1C=CC(=O)N1c1cccc(O)c1 [10-O07, 1-(3-hydroxyphenyl)-2,5-dihydro-1H-pyrrole-2,5-dione]",125.313%
2,"N#CC(=Cc1c(F)c(F)c(F)c(F)c1F)C(=O)NC1CCCCC1 [8-O15, 2-cyano-N-cyclohexyl-3-(2,3,4,5,6-pentafluorophenyl)prop-2-enamide]",32.5311%
3,"Cc1ccc(C2=NN(C(=O)CCl)C(c3cccs3)C2)cc1 (stereo not shown) [4-O22, 2-chloro-1-[3-(4-methylphenyl)-5-(thiophen-2-yl)-4,5-dihydro-1H-pyrazol-1-yl]ethan-1-one]",88.0419%
4,"N#CC(=Cc1cccc(Cl)c1Cl)C(=O)NCc1ccccc1 [8-L04, N-benzyl-2-cyano-3-(2,3-dichlorophenyl)prop-2-enamide]",-0.332%
5,"C=CC(=O)Nc1ccc(S(C)(=O)=O)cc1OCC [2-C08, N-(2-ethoxy-4-methanesulfonylphenyl)prop-2-enamide]",116.275%
6,"C=CC(=O)NCc1cc(Cl)cc(S(C)(=O)=O)c1 [3-N15, N-[(3-chloro-5-methanesulfonylphenyl)methyl]prop-2-enamide]",97.5185%
7,"O=C1CCc2cc(C(=O)CCl)c(F)cc2N1 [10-O20, 6-(2-chloroacetyl)-7-fluoro-1,2,3,4-tetrahydroquinolin-2-one]",3.75%
8,"O=C(CCl)c1ccc2c(c1)CCN(C(=O)C(F)(F)F)C2 [10-E09, 1-[6-(2-chloroacetyl)-1,2,3,4-tetrahydroisoquinolin-2-yl]-2,2,2-trifluoroethan-1-one]",20.625%
9,"CCN1C(=O)CC[C@H](CNC(=O)C(C)Cl)[C@H]1c1cnn(C)c1 (mixture of isomers) [6-L13, rac-2-chloro-N-{[(2R,3S)-1-ethyl-2-(1-methyl-1H-pyrazol-4-yl)-6-oxopiperidin-3-yl]methyl}propanamide]",89.122%
10,"O=C(CCl)N(Cc1ccc(Cl)c([N+](=O)[O-])c1)c1ccccc1 [6-H06, 2-chloro-N-[(4-chloro-3-nitrophenyl)methyl]-N-phenylacetamide]",8.195%
11,"C=CC(=O)NCC1=NOCC1 [3-G16, N-[(4,5-dihydro-1,2-oxazol-3-yl)methyl]prop-2-enamide]",95.7771%
12,"C=CC(=O)Nc1cc(NC(=O)C2CCC2)ccc1F [2-E10, N-[4-fluoro-3-(prop-2-enamido)phenyl]cyclobutanecarboxamide]",111.749%
13,"Cc1cc(C(=O)CCl)c(F)cc1F [10-O03, 2-chloro-1-(2,4-difluoro-5-methylphenyl)ethan-1-one]",143.438%
14,"CC(Cl)C(=O)NCCc1nnc2n1CCCCC2 (stereo not shown) [7-D09, 2-chloro-N-(2-{5H,6H,7H,8H,9H-[1,2,4]triazolo[4,3-a]azepin-3-yl}ethyl)propanamide]",92.3077%
15,"C=CC(=O)NCC1(OC)CCC(C)CC1 (stereo not shown) [1-P08, N-[(1-methoxy-4-methylcyclohexyl)methyl]prop-2-enamide]",89.3187%
16,"O=C(CCl)c1cscn1 [10-L08, 2-chloro-1-(1,3-thiazol-4-yl)ethan-1-one]",27.8125%
17,"O=C(CCl)c1sccc1Cl [10-K11, 2-chloro-1-(3-chlorothiophen-2-yl)ethan-1-one]",10.3125%
18,"Cc1ccccc1-n1c(C)cc(C(=O)CCl)c1C [10-H20, 2-chloro-1-[2,5-dimethyl-1-(2-methylphenyl)-1H-pyrrol-3-yl]ethan-1-one]",118.75%
19,"O=C(CCl)NC(Cc1cccc(O)c1)c1ccccc1 (stereo not drawn) [7-N20, 2-chloro-N-[2-(3-hydroxyphenyl)-1-phenylethyl]acetamide]",100.157%
20,"CC(NC(=O)C(C#N)=Cc1ccccc1F)c1ccccc1 (stereo not drawn) [8-P16, 2-cyano-3-(2-fluorophenyl)-N-(1-phenylethyl)prop-2-enamide]",79.0041%
21,"NC(=O)COc1ccc(C(=O)CCl)cc1 [10-M07, 2-[4-(2-chloroacetyl)phenoxy]acetamide]",111.563%
22,"Cc1cc(C(=O)CCl)c(C)n1C(C)c1ccccc1 (stereo not shown) [10-P17, 2-chloro-1-[2,5-dimethyl-1-(1-phenylethyl)-1H-pyrrol-3-yl]ethan-1-one]",101.563%
23,"Cc1cc(C(=O)CCl)c(C)n1-c1ccc(Cl)c(C(F)(F)F)c1 [10-L18, 2-chloro-1-{1-[4-chloro-3-(trifluoromethyl)phenyl]-2,5-dimethyl-1H-pyrrol-3-yl}ethan-1-one]",0.3125%

row,Compound,% of control remaining
1,"O=C(CCl)N1N=C(c2cccs2)CC1c1cccs1 (stereo not shown) [4-O18, 1-[3,5-bis(thiophen-2-yl)-4,5-dihydro-1H-pyrazol-1-yl]-2-chloroethan-1-one]",105.193%
2,"C=CC(=O)N(CC)CC(=O)N1CCCC1c1ccc(F)cc1C (stereo not shown) [2-F08, N-ethyl-N-{2-[2-(4-fluoro-2-methylphenyl)pyrrolidin-1-yl]-2-oxoethyl}prop-2-enamide]",97.1279%
3,"Cc1c(C#N)c(NC(=O)CCl)n(Cc2cccs2)c1C [4-C04, 2-chloro-N-{3-cyano-4,5-dimethyl-1-[(thiophen-2-yl)methyl]-1H-pyrrol-2-yl}acetamide]",108.623%
4,"CCCCNC(=O)C(C#N)=Cc1cccc(Cl)c1Cl [9-H11, N-butyl-2-cyano-3-(2,3-dichlorophenyl)prop-2-enamide]",71.0112%
5,"C=CC(=O)NC12CC3(C)CC(C)(CC(O)(C3)C1)C2 [1-K17, N-(3-hydroxy-5,7-dimethyladamantan-1-yl)prop-2-enamide]",111.473%
6,"C=CC(=O)NCc1ncoc1C(F)(F)F [3-E18, N-{[5-(trifluoromethyl)-1,3-oxazol-4-yl]methyl}prop-2-enamide]",106.922%
7,"C=CC(=O)NCc1ccc(C(=O)N2CCC[C@@H]2C(N)=O)cc1 [3-L22, (2R)-1-{4-[(prop-2-enamido)methyl]benzoyl}pyrrolidine-2-carboxamide]",98.2151%
8,"Cc1nn(-c2ccccc2)c(Cl)c1C=C(C#N)C(=O)NC(C)C [9-J17, 3-(5-chloro-3-methyl-1-phenyl-1H-pyrazol-4-yl)-2-cyano-N-(propan-2-yl)prop-2-enamide]",77.9026%
9,"CC(Cl)C(=O)N(Cc1ccccc1)Cc1ccccc1 (stereo not shown) [5-K19, N,N-dibenzyl-2-chloropropanamide]",103.097%
10,"N#CC(=Cc1cccc(O)c1)C(=O)NCCc1ccccc1 [8-N03, 2-cyano-3-(3-hydroxyphenyl)-N-(2-phenylethyl)prop-2-enamide]",116.183%
11,"N#CC(=Cc1cnc2ccc(C#N)cn12)C(=O)Nc1ccc(F)cc1 [9-E20, 2-cyano-3-{6-cyanoimidazo[1,2-a]pyridin-3-yl}-N-(4-fluorophenyl)prop-2-enamide]",103.67%
12,"O=C1C=CC(=O)N1c1ccc(F)cc1 [10-M10, 1-(4-fluorophenyl)-2,5-dihydro-1H-pyrrole-2,5-dione]",118.75%
13,"O=C(CCl)N1CCCSc2ccccc21 [4-E16, 2-chloro-1-(2,3,4,5-tetrahydro-1,5-benzothiazepin-5-yl)ethan-1-one]",116.627%
14,"O=C(CCl)c1c(-c2ccccc2)[nH]c2ccccc12 [10-E05, 2-chloro-1-(2-phenyl-1H-indol-3-yl)ethan-1-one]",159.063%
15,"CCn1ccc(CN(C)C(=O)CCl)n1 [5-K06, 2-chloro-N-[(1-ethyl-1H-pyrazol-3-yl)methyl]-N-methylacetamide]",77.5956%
16,"Cc1cccc(-n2c(C)cc(C(=O)CCl)c2C)c1 [10-A22, 2-chloro-1-[2,5-dimethyl-1-(3-methylphenyl)-1H-pyrrol-3-yl]ethan-1-one]",138.438%
17,"Cc1ccc(C)c(NC(=O)C(C#N)=Cc2ccc3c(c2)OCCO3)c1 [8-L11, 2-cyano-3-(2,3-dihydro-1,4-benzodioxin-6-yl)-N-(2,5-dimethylphenyl)prop-2-enamide]",108.216%
18,"COc1ccc(C(=O)CCl)cc1Cl [10-D10, 2-chloro-1-(3-chloro-4-methoxyphenyl)ethan-1-one]",-0.3125%
19,"C=CC(=O)NC(Cc1ccccc1)c1ccccn1 (stereo not shown) [2-K14, N-[2-phenyl-1-(pyridin-2-yl)ethyl]prop-2-enamide]",109.312%
20,"C=CC(=O)N1CCC(C(=O)Nc2cccc(NC(=O)C(C)C)c2)CC1 [3-F05, N-[3-(2-methylpropanamido)phenyl]-1-(prop-2-enoyl)piperidine-4-carboxamide]",95.0805%
21,"CCN(Cc1ccc(C#N)cc1F)C(=O)CCl [5-H08, 2-chloro-N-[(4-cyano-2-fluorophenyl)methyl]-N-ethylacetamide]",105.282%
22,"Cc1cc(C(=O)CCl)c(C)n1-c1cccc([N+](=O)[O-])c1 [10-B16, 2-chloro-1-[2,5-dimethyl-1-(3-nitrophenyl)-1H-pyrrol-3-yl]ethan-1-one]",136.563%
23,"CN1C(=O)Cc2cc(C(=O)CCl)ccc21 [10-G07, 5-(2-chloroacetyl)-1-methyl-2,3-dihydro-1H-indol-2-one]",132.813%
